Data as given in PubChem BioAssay AID709 (SRMLSC, 2007).
In all, about 65,000 compounds went through this assay and about 3,600 (5.5%) were called active.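 The calls were made as follows: active = at 10 µM, mean starting fluorescence two-fold or more over control wells; inactive = the rest.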 The full list was thinned out, with actives kept by preference.

Experiment: intrinsic fluorescence of library compounds, ex339/em460 – biochemical, MLSMR library, data from DPM-DC assay, artefact control, profiling panel (AID 709);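 also: signal is the first read of a kinetic run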
Conditions: compound autofluorescence, ex339/em460 nm, NADH buffer; at 10 µM; active compounds read high; 1 = no-compound wells, NADH background

| SMILES | fluorescence fold increase |
| --- | --- |
| O=C(NCc1ccccn1)Nc1ccc(F)cc1 | 1.14 (inactive) |
| CC(C)Cc1nc(N2CCOCC2)c(C#N)c2c1CCC2 | 1.97 (inactive) |
| N#CCSc1nc2ccccc2c(=O)n1-c1ccccc1 | 1.11 (inactive) |
| CCOc1ccc2c(c1)cc(CN(C(=O)CC)C1CCCCC1)c1nnnn12 | 1.21 (inactive) |
| CCOC(=O)c1c(C)oc2ccc(OCC(=O)N(CC)CC)cc12 | 1.07 (inactive) |
| Cc1ccccc1NC(=O)NCc1ccco1 | 1.12 (inactive) |
| COc1ccc(C(=O)Nc2cccnc2)cc1C(=O)Nc1cccnc1 | 1.05 (inactive) |
| CCOC(=O)c1ccc(NC(=O)CS(=O)(=O)c2cn(CC)c3ccccc23)cc1 | 1.08 (inactive) |
| CN(C(=O)C1CCOC1)c1nnc(-c2cccnc2)s1 (stereo not given) | 1.03 (inactive) |
| Cn1c(COc2ccc(Cl)cc2)nc2ccccc2c1=O | 1.18 (inactive) |
| CCCc1[nH]nc2c1C(c1c(C)nn(-c3ccccc3)c1Cl)C(C#N)=C(N)O2 (stereo not given) | 1.09 (inactive) |
| COc1ccc(Cl)cc1S(=O)(=O)N1CCN(CC(=O)C(C)(C)C)CC1 | 0.9 (inactive) |
| CCCn1c(=NC(C)=O)c(C(=O)OCC)cc2c(=O)n3ccccc3nc21 | 3.86 (active) |
| Cc1nc(NCCN)c(C#N)c2c1COC(C)(C)C2 | 1.92 (inactive) |
| CC(C)(O)C#Cc1ccc(C(=O)N2CCC(C(N)=O)(N3CCCCC3)CC2)cc1 | 1.1 (inactive) |
| COc1cc(-n2c(C)nc3cc(C(=O)NCc4ccco4)ccc32)cc(OC)c1OC | 1.09 (inactive) |
| Cc1ccc2nc(-c3ccc(SCC(=O)Nc4cc(C)on4)nc3)[nH]c2c1 | 3.38 (active) |
| Cc1cc(C)c2c(c1)cc(C)c1nnc(SCC(=O)Nc3cc(C)on3)n12 | 1.09 (inactive) |
| O=C(NCCN1CCOCC1)[C@H](Cc1ccccc1)N1C(=O)c2ccccc2C1=O | 2.12 (active) |
| O=C(OCC(=O)N1CCN(C(=O)c2ccco2)CC1)c1ccccc1Cc1ccccc1 | 0.99 (inactive) |
| Cc1cc(C)nc(SCc2nnc(SCC(=O)OC3CCCCC3)o2)n1 | 1.08 (inactive) |
| Cc1ccc2[nH]c(=O)c(COC(=O)c3ccccn3)cc2c1 | 1.42 (inactive) |

| SMILES | fluorescence fold increase |
| --- | --- |
| CCOC(=O)c1cc2cc(C)ccc2[nH]1 | 1.67 (inactive) |
| O=C(O)c1ccc(NC(=O)C2CCCCC2)cc1 | 1.11 (inactive) |
| CCCOc1ccc(-c2nc(N)n[nH]2)cc1 | 1.14 (inactive) |
| CCn1c(SCC(=O)NCC2CCCO2)nc2cc(S(=O)(=O)N3CCCCC3)ccc21 (stereo not given) | 1 (inactive) |
| CN(c1nc2ccccc2n2c(-c3ccco3)nnc12)S(=O)(=O)c1ccccc1 | 2.86 (active) |
| Cc1cccn2c(=O)c3cc(C(=O)NCc4ccccn4)n(C)c3nc12 | 5.03 (active) |
| c1ccc(COc2nsnc2N2CCOCC2)cc1 | 1.12 (inactive) |
| CCOC(=O)C1CCCCN1Cc1ccc(OC)c(OC)c1OC (stereo not given) | 1.06 (inactive) |
| CC(C)CCNC(=O)C1CCCN(S(=O)(=O)c2ccc(F)cc2)C1 (stereo not given) | 1.06 (inactive) |
| CCOc1ccc2[nH]c(=O)c(CN(Cc3nnnn3Cc3ccccc3)CC3CCCO3)cc2c1 (stereo not given) | 2.24 (active) |
| CCn1ncc(C2=NOC(C(=O)N3CCN(c4ccccc4)CC3)C2)c1C (stereo not given) | 1.14 (inactive) |
| CCCCOC(=O)c1ccc(N2C(=O)CC(N3CCN(C/C=C/c4ccccc4)CC3)C2=O)cc1 (stereo not given) | 1.12 (inactive) |
| Cc1occc1C(=O)Nc1cccc(Cn2cccn2)c1 | 1.14 (inactive) |
| CCCS(=O)(=O)N1CCCC(C(=O)N2CCN(c3ccccc3)CC2)C1 (stereo not given) | 1.11 (inactive) |
| CC(C)C(c1nnnn1C1CCCC1)N1CCN(c2ccccc2F)CC1 (stereo not given) | 1.02 (inactive) |
| O=C(COc1ccccc1)NCc1ccc2c(c1)OCO2 | 1.08 (inactive) |
| CCCCNC(=O)c1c[nH]c2ccc(S(=O)(=O)Nc3ccc(OCC)cc3)cc2c1=O | 1.15 (inactive) |
| Cc1coc2c(O)cc3c(c12)OC1(N2CCCCC2)C(=O)NCCCC31 (stereo not given) | 1.1 (inactive) |
| COc1ccc(CCNC(=O)c2ccc3c(c2)NC(=O)C(N2CCOCC2)S3)cc1OC (stereo not given) | 1.05 (inactive) |
| O=C(CSc1nnc(-c2ccc(NS(=O)(=O)c3ccccc3)cc2)o1)NCC1CCCO1 (stereo not given) | 1.01 (inactive) |
| CCOc1ccc(CCNC(=O)C2CCN(c3ccc(N4CCOCC4)nn3)CC2)cc1OCC | 4.91 (active) |
| Cc1cc2nc(-c3ccc(NC(=O)c4cccnc4)cc3)oc2cc1C | 2.26 (active) |

| SMILES | fluorescence fold increase |
| --- | --- |
| Cc1nn2c3ccccc3nc2n(C)c1=O | 0.93 (inactive) |
| CC(C)(C)n1nnc(CCc2nnn(C(C)(C)C)n2)n1 | 1.09 (inactive) |
| COc1ccc2[nH]c(=O)c(CN(CC3CCCO3)C(=O)Nc3ccccc3)cc2c1 (stereo not given) | 2.91 (active) |
| CCCc1nc(-c2ccccc2O)n(-c2ccccc2)n1 | 1.12 (inactive) |
| CCC(c1nnnn1Cc1ccco1)N(Cc1cc2cc(OC)ccc2[nH]c1=O)C1CCCCC1 (stereo not given) | 1.39 (inactive) |
| O=C(NCc1ccccn1)c1cc2ccccc2oc1=O | 1.48 (inactive) |
| CC(Cc1cccs1)NC(=O)NC1CCCCC1 (stereo not given) | 1.06 (inactive) |
| N#Cc1nc(Cc2ccccc2)oc1NCCc1ccccc1 | 1.1 (inactive) |
| Cc1cc(=O)oc(C)c1C(=O)Nc1cnc2ccccc2c1 | 1.27 (inactive) |
| CCCCC(=O)Nc1cc(C)c2c(=O)oc3ccccc3c2n1 | 1.19 (inactive) |
| O=c1[nH]c(-c2cccs2)nc2ccccc12 | 1.17 (inactive) |
| CCOC(=O)c1sc(/N=C/Nc2nc(C)c(C(=O)OCC)s2)nc1C | 4.03 (active) |
| Cc1ccc(N2CCN(S(=O)(=O)N(C)C)CC2)cc1Cl | 1.11 (inactive) |
| O=C(c1cccs1)N(C(=O)c1cccs1)c1ccccn1 | 1.09 (inactive) |
| O=C(CC1OC(=O)c2ccccc21)NC1CCCCC1 (stereo not given) | 1.08 (inactive) |
| Cc1cc(C(F)(F)F)nn1-c1nc(-c2ccco2)cc(C(F)(F)F)n1 | 2.81 (active) |
| O=C(O)C1CCN(S(=O)(=O)N2CCOCC2)CC1 | 1.1 (inactive) |
| Clc1cccc(-c2nc3nc4ccccc4nc3n2Cc2ccco2)c1 | 1.65 (inactive) |
| COC(=O)c1c(NC(=O)c2cccs2)sc2c1CCCC2 | 2.23 (active) |
| Cc1ccc(C(C(=O)NCc2ccco2)N(CC2CCCO2)C(=O)Cn2nnc3ccccc32)cc1 (stereo not given) | 0.88 (inactive) |
| COc1ccc(OC)c(C(=O)CSc2nnc(-c3cccs3)o2)c1 | 3.64 (active) |
